Bioassay records as filed in PubChem BioAssay.
HPGD inh: HPGD (human) dehydrogenase inhibition; P15428; purified HPGD, NADH fluorescence kinetic, PGE2 substrate; Potency, µM, for inactives: at the highest dose activity change, negative = inhibition, most hits filed as inhibitors; 150,000 tested, 4.3% active; AID 894; also: potency is read from the fitted curve at half-maximal effect
Target sequence (P15428 whole entry, looked up): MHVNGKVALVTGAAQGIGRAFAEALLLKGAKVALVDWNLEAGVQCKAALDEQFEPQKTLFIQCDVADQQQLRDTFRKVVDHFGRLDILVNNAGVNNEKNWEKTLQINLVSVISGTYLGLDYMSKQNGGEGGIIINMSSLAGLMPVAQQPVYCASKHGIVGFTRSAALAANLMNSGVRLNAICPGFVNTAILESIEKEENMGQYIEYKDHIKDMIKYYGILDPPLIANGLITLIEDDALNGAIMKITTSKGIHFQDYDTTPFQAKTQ
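20 nM HPGD preincubated 15 min at room temperature with compound in 50 mM Tris-HCl pH 8, 0.01% Tween 20. Started with 1 mM NAD+ and 30 uM prostaglandin E2; NADH fluorescence (360/450 nm) read 5 times over 30-s intervals, last minus first.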
ALDH1A1 inh: ALDH1A1 (human) enzyme inhibition; P00352; Potency, µM (top dose mostly 75.3 µM), without a hit: at the highest dose activity, negative = inhibition, usual class: inhibitors; 220,000 tested, 7.3% active; Purified ALDH1A1, NADH fluorescence, propionaldehyde substrate;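 also: potency is read from the fitted curve at half-maximal effect; plate controls were no enzyme wells and a reference inhibitor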
KDM4E inh: inhibitors of human JMJD2E histone demethylase; B2RXH2; JMJD2E catalytic domain, FDH-coupled NADH fluorescence (FDH is formaldehyde dehydrogenase); Potency, µM (highest dose often 57.1 µM), for inactives: top-dose activity change, negative = inhibition, usual class: inhibitors; 230,000 tested, 1.6% active;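 also: potency is read from the fitted curve at half-maximal effect; 0% = wells with enzyme and -100% = buffer wells without enzyme; nearly all actives have a fitted effect of over 50% in size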
Target sequence (B2RXH2 1-337 limits assumed): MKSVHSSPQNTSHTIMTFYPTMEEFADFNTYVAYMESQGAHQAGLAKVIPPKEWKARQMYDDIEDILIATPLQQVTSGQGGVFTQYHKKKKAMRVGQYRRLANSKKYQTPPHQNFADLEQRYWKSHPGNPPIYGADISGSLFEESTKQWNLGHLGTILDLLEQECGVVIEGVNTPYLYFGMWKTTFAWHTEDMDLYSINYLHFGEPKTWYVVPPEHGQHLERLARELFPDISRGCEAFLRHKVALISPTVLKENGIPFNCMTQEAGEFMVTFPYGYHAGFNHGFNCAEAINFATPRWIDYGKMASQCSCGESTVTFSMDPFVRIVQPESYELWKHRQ
PNC inhibitor: perinucleolar compartment assembly inhibition; PC3M PTB-GFP, PNC prevalence imaging, 16 h; active compounds read low; activity change (PNC), negative = inhibition, % at 10 µM; 140,000 tested, 3.1% active;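 active = readout at or below -70, meaning at least 70% loss of cells showing the perinucleolar compartment, a nuclear body marking cancer cells; inconclusive = readout between -30 and a set limit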;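 also: plate controls were DMSO wells for no effect and camptothecin positive control wells for full effect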
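PC3M cells stably expressing PTB-GFP, 750–1000 cells/well, treated 16 h at 37 °C with compound (23 nl of library stock), in duplicate. After paraformaldehyde fixation and Hoechst stain, imaged at 20x; PNC prevalence scored by image analysis.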
An asterisk follows results filed as active; ? = inconclusive; · = no result shown; [ ] = dose if it differs, or a comment. In the library only some 11% were active in any assay of this set; here they are far more common. Unless noted, calls follow the shape of the dose curve; as a rule, active = well fitted inhibition curve with a large enough effect (not every such curve was filed as active); inconclusive = small, poorly fitted or top-dose-only effect, or another doubt; inactive = no such curve, though single readings can be large or run the other way. Unless noted, % is scaled to controls: 0 for no effect and ±100 for the full control effect.

SMILES | HPGD inh | ALDH1A1 inh | KDM4E inh | PNC inhibitor
O=C(N/N=C/c1cc(Br)ccc1O)c1cccc(N2CCCC2=O)c1 | -16% | 0% | 28µM* | -15
COC(=O)C1=C(C)N(Cc2ccccc2)C2=C(C(=O)c3ccccc3)C(c3ccccc3)[C@@](O)(C(=O)OC)C(=O)N2C1c1ccccc1 (stereo partly specified) | · | -1%[13.5 µM] | · | ·
N=c1nc(N2CCCCC2)cc(N)n1O | -5% | -5% | -7% | -115*
Cc1ccc(C)c(S(=O)(=O)N2CCC(c3nc4c(nnn4Cc4ccc(F)cc4)c(=O)[nH]3)CC2)c1 | 13µM* | -10% | 1% | -20
CC(=O)NC1C(=O)N(CCc2ccccc2)c2ccccc21 (stereo unspecified) | -3% | ? | ? | -30
O=C(NCCc1cccc(Cl)c1)c1cccs1 | · | -7% | 1% | ·
Cc1c(C#N)c(=O)c(-[n+]2ccccc2)c([S-])n1-c1ccc(Cl)cc1 | · | · | -8% | ·
O=C(Oc1ccc(Br)cc1)c1n[nH]c(=O)c2ccccc12 | · | ? | -13% | ·
CC(/C=C/c1cccc(Oc2ccc(F)cc2)c1)N(O)C(N)=O (stereo unspecified) | -11% | 5% | 0% | ·
CC(C)CC(=O)Nc1ccc(Oc2ccc(NC(=O)CC(C)C)cc2)cc1 | -2% | 16% | -8% | ?
CC(=O)Nc1c(I)cc(I)c(C(=O)O)c1I | -1% | 8% | 1% | ·
CCOC(=O)NC(O)C(=O)c1ccc(F)cc1 (stereo unspecified) | · | 22µM* | 8% | ·
CC1=CC(C2CC(=O)N(c3ccc(C)cc3)C2=O)CC2C(=O)N(c3ccc(C)cc3)C(=O)C12 (stereo unspecified) | · | ? | -6% | ·
C(=N\Nc1nc2ccccc2[nH]1)/c1cccs1 | · | 2.8µM* | 15% | 4
COc1ccc(-n2nnc3c(SCC(=O)OCc4ccccc4)ncnc32)cc1 | -2% | -1% | 5% | -2
COC(=O)C(NC(=O)COc1ccccc1)(Nc1nc2c(s1)CCCC2)C(F)(F)F (stereo unspecified) | 35µM* | -3% | -4% | -14
COc1cccc2c(=O)n(CC(=O)N3CCc4ccccc43)ccc12 | -16% | ? | -7% | 16
Nc1nc(-c2cccc(F)c2)cs1 | · | -11% | ? | ·
Brc1ccc(-c2cn3nc4c(nc3n2)CCCC4)cc1 | ? | ? | ? | -100*
COc1ccc(-c2nnn(CC(=O)N(CC3CCCO3)C(C(=O)NC(C)(C)C)c3ccco3)n2)cc1OC (stereo unspecified) | · | -3% | 1% | ·
COc1cc(NC(=O)CSc2nc3c(C)ccc(C)c3cc2C)c(C(=O)O)cc1OC | 2% | 4% | -1% | 38
Cc1nn(-c2ccccc2)c2c1C(c1ccc(Br)s1)C(C#N)=C(N)O2 (stereo unspecified) | · | 3.2µM* | -4% | ·
Cc1ccc(S(=O)(=O)NNC(=O)c2cccs2)c(C)c1 | 2% | 3% | 2% | -8
O=C(COc1ccccc1)N1CCN=C1c1ccccc1 | -4% | 8% | 11% | 13
CCN(CC)C[C@@H](O)c1ccc2ccc3ccccc3c2c1 | -1% | 10%[13.5 µM] | · | ·
SMILES | HPGD inh | ALDH1A1 inh | KDM4E inh | PNC inhibitor
COc1cccc(C=NC=Nc2cccc(OC)c2)c1 | -11% | -4% | -9% | ·
c1ccc(Cc2nnc3sc(C4COc5ccccc5O4)nn23)cc1 (stereo unspecified) | 14µM* | 25µM* | -2% | ?
O=c1[nH]c(-c2ccccc2O)nc2ccccc12 | 2.8µM* | -6% | ? | ·
O=C(O)c1cccc2c1C(=O)c1ccccc1-2 | · | 22µM* | 0% | ·
CN1CCN(C(=O)/C(=C/c2ccccc2)c2ccccc2)CC1 | 13µM* | 0% | 7% | -1
O=C(O)C[C@H](Cc1ccccc1)C(=O)O | -8% | -2%[13.5 µM] | · | ·
Cc1cc(-c2ccccc2)c(C#N)c(=S)[nH]1 | 14µM* | 7.9µM* | -3% | 1
Cc1ccc(S(=O)(=O)N/N=C\c2ccc([N+](=O)[O-])o2)cc1 | -19% | ? | -23% | -112*
C=CCn1c(O)c(N=NC(=O)C(O)c2ccccc2)c2ccccc21 (stereo unspecified) | · | · | -2% | ·
O=C(NCc1ccc2c(c1)OCO2)C1CC(=O)N(C2CCCCCC2)C1 (stereo unspecified) | -7% | ? | -8% | ?
Cc1cc(Nc2ccc(O)cc2)ccc1N | -13% | 3.2µM* | · | ·
Cc1cccc(OCC(=O)NNC(=O)Nc2cccc(Cl)c2)c1C | ? | 1% | 0% | 10
CCOC(=O)c1nn(-c2ccc(Br)cc2)cc1C(=O)c1cccc2ccccc12 | -18% | 5% | -14% | ?
COc1ccc(CNC(=S)Nc2ccc(OC)cc2)cc1 | -17% | ? | -3% | -2
COc1ccccc1OCC(=O)Sc1ccc(C)cc1 | 32µM* | -4% | -10% | -19
O=C(CCNc1cccc(F)c1)c1cccc([N+](=O)[O-])c1 | · | 0.63µM* | 1% | ·
CC(C)CC(=O)NC(=S)Nc1ccccc1C(=O)Nc1ccccc1 | -15% | 10µM* | -4% | 7
Cc1c(Br)c([N+](=O)[O-])nn1CC(=O)NCCc1c[nH]c2ccccc12 | · | 2% | 1% | ·
CC1CCN(C(=O)CCCOc2ccc(Cl)cc2)CC1 | 2.8µM* | ? | -1% | -4
O=C(N/N=C/c1cn(Cc2ccccc2)c2ccccc12)c1ccncc1 | · | 14µM* | -5% | ·
O=C(CCCn1c(=O)[nH]c2cc(Cl)ccc2c1=O)NCCCN1CCN(c2ccc(F)cc2)CC1 | · | -2% | 5% | ·
CCN(c1ccccc1)c1nc(=O)c2cccnc2s1 | · | 20µM* | 14% | ·
COc1ccc2c(c1)oc(=O)c1c3ccccc3[nH]c21 | · | -13% | 0% | ·
Cc1nn(-c2nnc(NC3CCCCC3)nn2)c(C)c1Br | 16µM* | 14µM* | -6% | -9
NS(=O)(=O)c1ccc(N=Nc2c[nH]c(=O)c(O)c2)cc1 | -9% | ? | 32µM* | ·
SMILES | HPGD inh | ALDH1A1 inh | KDM4E inh | PNC inhibitor
CC1(C)CC(=O)C(=Cc2cn(CCC#N)nc2-c2ccc(Cl)cc2)C(=O)C1 | 16µM* | -6% | -3% | 0
COc1ccc(N2C(=O)c3ccccc3C2=O)cc1 | · | 4% | 7% | ·
O=C(NC(NC(=S)Nc1ccc(Cl)cc1Cl)C(Cl)(Cl)Cl)c1cccc([N+](=O)[O-])c1 (stereo unspecified) | -14% | 18µM* | -2% | 106
CCOc1cc(-c2c(C#N)c(N)nc3c2CCCC3)ccc1O | ? | ? | ? | -114*
Cc1cc(C=O)c(C)n1-c1cc(C(=O)O)cc(C(=O)O)c1 | · | -11% | ? | ·
Cc1ccc(NC(=O)c2ccc(CNc3c(N4CCOCC4)c(=O)c3=O)cc2)cc1 | -24% | ? | -3% | ?
CCN(CC)S(=O)(=O)c1ccc(NC(=O)c2ccc(Sc3nncn3C)c([N+](=O)[O-])c2)cc1 | -8% | ? | 2% | -6
